{
  "source": "PubChem BioAssay (EPA / NIEHS)",
  "note": "Results filed as inconclusive are left out. Active and inactive are the calls of the source. Rule for the calls: active = hit-call score of the fitted dose curve at least 0.9, where 1 is the maximum; inconclusive = response in the unintended direction; inactive = score below 0.9.",
  "data": [
    {"read-out": "glucuronosyltransferase (UGT1A1), UGT1A1 (gene 54658)", "test": "CLD_UGT1A1_24hr: CellzDirect (CLD) Gene Expression Assay for glucuronosyltransferase (UGT1A1) at 24 hours (AID 2283696)", "protocol": "CLD_24hr is a cell-based, multiplexed-readout assay that uses hepatocyte, a human liver primary cell, with measurements taken at 24 hours after chemical dosing in a 96-well plate.CLD_UGT1A1_24hr is one of 16 assay component(s) measured or calculated from the CLD_24hr assay. It is designed to make measurements of mRNA induction, a form of inducible reporter, as detected with chemiluminescence signals by Quantitative Nuclease Protection Assay (qNPA) technology.Data from the assay component CLD_UGT1A1_24hr was analyzed at the endpoint, CLD_UGT1A1_24hr, in the positive analysis fitting direction relative to DMSO as the negative control and baseline of activity. Using a type of inducible reporter, gain-of-signal activity can be used to understand changes in the reporter gene as they relate to the gene UGT1A1. Furthermore, this assay endpoint can be referred to as a primary readout. To generalize the intended target to other relatable targets, this assay endpoint is annotated to the transferase intended target family, where subfamily is glucuronosyltransferase.\nHuman hepatocyte cultures were treated daily for two consecutive days with fresh dosing solutions containing appropriate concentrations of the 320 ToxCast chemicals (chemical identities were blinded to CellzDirect and other ToxCast collaborators), vehicle control (0.2% DMSO), and positive control inducers as summarized in Table 1. Due to the large number of treatment groups and chemicals examined, the ToxCast chemicals were divided into two groups (spanning two independent cultures of hepatocytes from separate donor preparations (Hu778: ToxCast plates 1 and 2; Hu776: ToxCast plates 3 and 4). Each preparation of human hepatocyte cultures was treated with respective vehicle control, medium only control, set of six positive controls/reference chemicals for the five hepatic receptor pathways, and a subset of eight of the ToxCast chemicals (indoxacarb, pyrithiobac-sodium, norflurazon, cyhalofop-butyl, methomyl, thiram, acetochlor, and propiconazole). These replicate data, coupled with internal replicates designed within the blinded ToxCast chemical library, provided additional data to evaluate interindividual differences between hepatocyte preparations and their potential impact on chemical profiles.Cell morphology and integrity were evaluated using phase-contrast microscopy as an indicator of hepatocyte cell health (Tyson & Green, 1987). Cultures for each treatment group (i.e., media, vehicle [0.2% DMSO], positive control inducers [multiple concentrations], and the ToxCast chemicals [multiple concentrations]) were observed and cell morphology was assessed relative to vehicle control cultures at each harvest time point (0, 6, 24, or 48 h). […] Images were evaluated at the conclusion of the study to assess changes in cell integrity and account for the effects of chemical exposure on uncharacteristic changes in concentration-dependent gene expression profiles. The results from these determinations of apparent cytotoxicity were annotated (yes/no) alongside the corresponding qNPA data for reference.At the conclusion of each treatment period, hepatocyte cultures (96-well) were washed with 1 volume of HBSS, lysed by addition of 25 ul ArrayPlate lysis buffer (HTG, Tucson, AZ), and 70 ul/well of Denaturation Oil, denatured by incubation at 95C for 10 min, and frozen at approximately -70C until analysis by nuclease protection assay (qNPA) (Roberts et al., 2007). For qNPA analysis, cell lysates were thawed at 50C for approximately 30 min, qNPA probes were added, and samples were incubated at 95C for 10 min to begin the detection process by denaturing the target RNA, dissociating the duplexes and secondary structure hybridization. At the conclusion of the hybridization period, S1 nuclease reagent was added to each sample to digest all nonprotected nucleotides at 50C for 60-90 min. […]", "values": [
      {"molecule": "CCOP(=S)(OCC)Oc1ccc([N+](=O)[O-])cc1", "outcome": "inactive"},
      {"molecule": "CNC(=O)ON=C(C)SC", "outcome": "inactive"},
      {"molecule": "CC(COc1ccc(Oc2ccccc2)cc1)Oc1ccccn1", "note": "(stereo not given)", "AC50": "4.08 µM (active)"},
      {"molecule": "CCCOCC(=Nc1ccc(Cl)cc1C(F)(F)F)n1ccnc1", "outcome": "inactive"},
      {"molecule": "CSc1nc(NC(C)C)nc(NC(C)C)n1", "outcome": "inactive"},
      {"molecule": "O=C(O)c1cc(Oc2ccc(C(F)(F)F)cc2Cl)ccc1[N+](=O)[O-]", "outcome": "inactive"},
      {"molecule": "COP(=O)(NC(C)=O)SC", "note": "(stereo not given)", "outcome": "inactive"},
      {"molecule": "O=c1ccc(=O)[nH][nH]1", "outcome": "inactive"},
      {"molecule": "CCC(CC)Nc1c([N+](=O)[O-])cc(C)c(C)c1[N+](=O)[O-]", "outcome": "inactive"},
      {"molecule": "CNC(=O)ON=C(SC)C(=O)N(C)C", "outcome": "inactive"},
      {"molecule": "CSC1=N[C@@](C)(c2ccccc2)C(=O)N1Nc1ccccc1", "outcome": "inactive"},
      {"molecule": "CCc1cccc(CC)c1N(COC)C(=O)CCl", "outcome": "inactive"},
      {"molecule": "COc1cc(OC)nc(Sc2cccc(Cl)c2C(=O)O)n1", "outcome": "inactive"},
      {"molecule": "CCc1cccc(C)c1N(C(=O)CCl)C(C)COC", "note": "(stereo not given)", "outcome": "inactive"},
      {"molecule": "S=C1NCCN1", "outcome": "inactive"},
      {"molecule": "CCCCN(CC)c1c([N+](=O)[O-])cc(C(F)(F)F)cc1[N+](=O)[O-]", "AC50": "9.11 µM (active)"},
      {"molecule": "Nc1nc(N)nc(NC2CC2)n1", "outcome": "inactive"},
      {"molecule": "CC(Oc1cccc(Cl)c1)C(=O)O", "note": "(stereo not given)", "outcome": "inactive"},
      {"molecule": "CCOP(=O)(NC(C)C)Oc1ccc(SC)c(C)c1", "note": "(stereo not given)", "outcome": "inactive"},
      {"molecule": "COc1cccc(C(=O)NN(C(=O)c2cc(C)cc(C)c2)C(C)(C)C)c1C", "AC50": "4.26 µM (active)"},
      {"molecule": "C[N+]1(C)CCCCC1", "outcome": "inactive"},
      {"molecule": "CCOC(=O)CC(SP(=O)(OC)OC)C(=O)OCC", "note": "(stereo not given)", "outcome": "inactive"},
      {"molecule": "CCOC(=O)COc1cc(-c2nn(C)c(OC(F)F)c2Cl)c(F)cc1Cl", "outcome": "inactive"},
      {"molecule": "CC(C)=CC1C(C(=O)OCN2C(=O)C3=C(CCCC3)C2=O)C1(C)C", "note": "(stereo not given)", "outcome": "inactive"},
      {"molecule": "CCOP(=S)(Oc1cnc(C(C)(C)C)nc1)OC(C)C", "note": "(stereo not given)", "AC50": "3.14 µM (active)"},
      {"molecule": "CCCCOC(=O)[C@@H](C)Oc1ccc(Oc2ccc(C#N)cc2F)cc1", "outcome": "inactive"},
      {"molecule": "CCNc1nc(Cl)nc(NC(C)(C)C#N)n1", "outcome": "inactive"},
      {"molecule": "FC(F)C(F)(F)OCC(Cn1cncn1)c1ccc(Cl)cc1Cl", "note": "(stereo not given)", "outcome": "inactive"},
      {"molecule": "CCOP(=S)(OCC)OC(Cl)C(Cl)(Cl)Cl", "note": "(stereo not given)", "outcome": "inactive"},
      {"molecule": "CCC(=NOC/C=C/Cl)C1=C(O)CC(C2CCOCC2)CC1=O", "note": "(stereo not given)", "outcome": "inactive"},
      {"molecule": "CSc1nnc(C(C)(C)C)c(=O)n1N", "outcome": "inactive"},
      {"molecule": "Cc1ccn2nc(S(=O)(=O)Nc3c(F)cccc3F)nc2n1", "outcome": "inactive"},
      {"molecule": "COP(=O)(OC)OC(Br)C(Cl)(Cl)Br", "note": "(stereo not given)", "outcome": "inactive"},
      {"molecule": "Cc1cc(C2CC2)nc(Nc2ccccc2)n1", "outcome": "inactive"},
      {"molecule": "C#CCC1=C(C)C(OC(=O)C2C(C=C(C)C)C2(C)C)CC1=O", "note": "(stereo not given)", "outcome": "inactive"},
      {"molecule": "CC(C1CC1)C(O)(Cn1cncn1)c1ccc(Cl)cc1", "note": "(stereo not given)", "outcome": "inactive"},
      {"molecule": "CCC(=O)Nc1ccc(Cl)c(Cl)c1", "outcome": "inactive"},
      {"molecule": "CCOP(=S)(OCC)Oc1ccc2c(C)c(Cl)c(=O)oc2c1", "AC50": "1.09 µM (active)"},
      {"molecule": "CN(C)NC(=O)CCC(=O)O", "outcome": "inactive"},
      {"molecule": "CNC(=O)Oc1cccc2c1OC(C)(C)O2", "outcome": "inactive"}
    ]}
  ]
}
